Results as given in the supplement of paper PMC10849652.
Of roughly 7,900 targets only a part is listed; those with a hit were picked by preference. About 0.6% of all pairs of compound and target were hits. A number with no mark means an inactive call.

Key:
Assay in all cases: log2 fold change, soluble protein after heating vs DMSO (PISA); higher = thermal stabilisation; K562 cells, 10 uM, 30 min; active = over 0.2 and 3.5 SD of the protein, either way, in both replicates (recomputed)
[1] = compound: Cc1ccc(NC(=O)c2ccc(CN3CC[C@H](N(C)C)C3)c(C(F)(F)F)c2)cc1Nc1nccc(-c2cncnc2)n1 [bafetinib]
How it was run: (§1)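 Thermal stability values are relative to control samples and come from duplicates. They are expressed as log2 fold changes. For measurement, K562 cells (2×10^6 cells/mL) received 10 μM compound for 30 min, and aliquots were heated for 3 min over 48°C-58°C, pooled, and extracted at 4°C in PBS with 0.5% NP-40. Soluble protein, the supernatant after 21,000xg for 90 min, was quantified by TMTpro 16plex LC-MS/MS with equalised channel sums.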

[2] = compound: Cc1cccc(CC(=O)N2CCc3c2ccc(-c2cn(C)c4ncnc(N)c24)c3F)n1
How it was run: as §1

[3] = compound: Cc1cn(-c2cc(NC(=O)c3ccc(C)c(Nc4nccc(-c5cccnc5)n4)c3)cc(C(F)(F)F)c2)cn1 [nilotinib]
How it was run: as §1

[4] = compound: Cc1nc(Nc2n[nH]c3c2CN(C(=O)N[C@H](CN(C)C)c2ccccc2)C3(C)C)c2sccc2n1
How it was run: as §1

[5] = compound: Cc1nc(Nc2ncc(C(=O)Nc3c(C)cccc3Cl)s2)cc(N2CCN(CCO)CC2)n1 [dasatinib]
How it was run: as §1

[6] = compound: Cc1ncc(-c2ccnc(Nc3ccc(S(C)(=O)=O)cc3)n2)n1C(C)C
How it was run: as §1

[7] = compound: Cn1cc(-c2ccc3c(c2)CCN3C(=O)Cc2cccc(C(F)(F)F)c2)c2c(N)ncnc21
How it was run: as §1

[8] = compound: Cn1cc(-c2ccc3nnc(C(F)(F)c4ccc5ncccc5c4)n3n2)cn1
How it was run: as §1

[9] = compound: Cn1cncc1[C@@](N)(c1ccc(Cl)cc1)c1ccc2c(c1)c(-c1cccc(Cl)c1)cc(=O)n2C [tipifarnib]
How it was run: as §1

[10] = compound: FC(F)(F)c1ccc(/C=C/c2nc(COc3ccc(CCCCn4ccnn4)cc3)co2)cc1 [mubritinib]
How it was run: as §1

[11] = compound: NC(=O)Nc1cc(-c2cccc(F)c2)sc1C(=O)N[C@H]1CCCNC1
How it was run: as §1

[12] = compound: NC(=O)c1cnc(N[C@@H]2CCCC[C@@H]2N)nc1Nc1cccc(-n2nccn2)c1
How it was run: as §1

[13] = compound: NC1(c2ccc(-c3nc4ccn5c(=O)[nH]nc5c4cc3-c3ccccc3)cc2)CCC1
How it was run: as §1

[14] = compound: NCC(=O)Nc1ccc(-n2nc(C(F)(F)F)cc2-c2ccc3c(ccc4ccccc43)c2)cc1
How it was run: as §1

[15] = compound: Nc1ccccc1NC(=O)c1ccc(CNC(=O)OCc2cccnc2)cc1 [entinostat]
How it was run: as §1

[16] = compound: O=C(CCCCCCC(=O)Nc1ccccc1)NO [vorinostat]
How it was run: as §1

[17] = compound: O=C(CCCCCCNC(=O)c1cnc(N(c2ccccc2)c2ccccc2Cl)nc1)NO [citarinostat]
How it was run: as §1

[18] = compound: O=C(O)c1ccc2c(c1)nc(Nc1cccc(Cl)c1)c1ccncc12 [silmitasertib]
How it was run: as §1

[19] = compound: O=C1NC(=O)C(c2cnc3ccccn23)=C1c1cn2c3c(cc(F)cc13)CN(C(=O)N1CCCCC1)CC2
How it was run: as §1

[20] = compound: c1cc(OCCN2CCCCC2)cc(-c2n[nH]c3ccc(-c4nnc[nH]4)cc23)c1
How it was run: as §1

Sequence of UniProt Q9H269 (Q9H269 whole entry, looked up): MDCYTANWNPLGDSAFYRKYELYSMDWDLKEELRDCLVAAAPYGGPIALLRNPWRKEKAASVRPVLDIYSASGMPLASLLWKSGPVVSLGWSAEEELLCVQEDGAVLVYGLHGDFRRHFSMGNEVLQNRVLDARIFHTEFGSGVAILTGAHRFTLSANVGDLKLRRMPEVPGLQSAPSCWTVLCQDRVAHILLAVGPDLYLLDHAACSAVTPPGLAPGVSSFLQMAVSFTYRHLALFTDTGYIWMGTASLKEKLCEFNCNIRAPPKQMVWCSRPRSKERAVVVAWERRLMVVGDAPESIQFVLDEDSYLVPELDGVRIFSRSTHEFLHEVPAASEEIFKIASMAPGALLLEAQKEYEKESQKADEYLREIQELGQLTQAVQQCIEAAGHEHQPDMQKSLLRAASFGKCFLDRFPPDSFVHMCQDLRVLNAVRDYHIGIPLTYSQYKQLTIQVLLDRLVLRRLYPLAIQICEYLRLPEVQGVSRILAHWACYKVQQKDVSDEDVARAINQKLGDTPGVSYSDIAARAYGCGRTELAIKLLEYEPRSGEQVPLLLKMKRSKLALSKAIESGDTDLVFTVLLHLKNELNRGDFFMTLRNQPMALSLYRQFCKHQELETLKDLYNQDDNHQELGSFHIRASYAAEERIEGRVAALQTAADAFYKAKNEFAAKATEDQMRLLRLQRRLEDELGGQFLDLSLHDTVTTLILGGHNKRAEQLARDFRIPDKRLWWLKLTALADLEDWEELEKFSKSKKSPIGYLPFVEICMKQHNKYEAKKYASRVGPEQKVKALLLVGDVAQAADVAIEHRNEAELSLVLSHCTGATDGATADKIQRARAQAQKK
Sequence of UniProt Q15629 (Q15629 whole entry, looked up): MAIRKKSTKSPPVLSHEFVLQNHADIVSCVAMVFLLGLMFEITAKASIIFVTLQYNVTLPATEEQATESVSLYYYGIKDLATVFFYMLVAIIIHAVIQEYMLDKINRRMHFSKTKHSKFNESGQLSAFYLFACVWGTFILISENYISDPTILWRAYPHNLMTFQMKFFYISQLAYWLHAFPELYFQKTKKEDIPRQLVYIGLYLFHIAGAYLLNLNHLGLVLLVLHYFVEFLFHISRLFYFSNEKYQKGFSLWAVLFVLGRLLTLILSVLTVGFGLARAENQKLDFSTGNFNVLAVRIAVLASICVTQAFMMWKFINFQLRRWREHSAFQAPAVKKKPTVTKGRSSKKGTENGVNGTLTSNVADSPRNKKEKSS
Sequence of UniProt Q7L0Y3 (Q7L0Y3 whole entry, looked up): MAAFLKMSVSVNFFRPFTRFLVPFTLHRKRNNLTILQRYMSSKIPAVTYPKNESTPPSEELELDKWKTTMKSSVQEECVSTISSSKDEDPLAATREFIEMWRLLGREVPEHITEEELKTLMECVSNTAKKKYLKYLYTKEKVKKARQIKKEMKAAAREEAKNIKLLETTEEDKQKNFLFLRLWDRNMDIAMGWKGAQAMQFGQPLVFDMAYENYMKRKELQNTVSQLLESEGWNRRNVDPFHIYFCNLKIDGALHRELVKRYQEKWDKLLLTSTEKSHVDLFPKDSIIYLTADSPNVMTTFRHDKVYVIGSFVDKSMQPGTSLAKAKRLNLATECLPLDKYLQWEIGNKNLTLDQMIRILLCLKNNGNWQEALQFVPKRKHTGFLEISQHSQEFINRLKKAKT
Sequence of UniProt P22314 (P22314 whole entry, looked up): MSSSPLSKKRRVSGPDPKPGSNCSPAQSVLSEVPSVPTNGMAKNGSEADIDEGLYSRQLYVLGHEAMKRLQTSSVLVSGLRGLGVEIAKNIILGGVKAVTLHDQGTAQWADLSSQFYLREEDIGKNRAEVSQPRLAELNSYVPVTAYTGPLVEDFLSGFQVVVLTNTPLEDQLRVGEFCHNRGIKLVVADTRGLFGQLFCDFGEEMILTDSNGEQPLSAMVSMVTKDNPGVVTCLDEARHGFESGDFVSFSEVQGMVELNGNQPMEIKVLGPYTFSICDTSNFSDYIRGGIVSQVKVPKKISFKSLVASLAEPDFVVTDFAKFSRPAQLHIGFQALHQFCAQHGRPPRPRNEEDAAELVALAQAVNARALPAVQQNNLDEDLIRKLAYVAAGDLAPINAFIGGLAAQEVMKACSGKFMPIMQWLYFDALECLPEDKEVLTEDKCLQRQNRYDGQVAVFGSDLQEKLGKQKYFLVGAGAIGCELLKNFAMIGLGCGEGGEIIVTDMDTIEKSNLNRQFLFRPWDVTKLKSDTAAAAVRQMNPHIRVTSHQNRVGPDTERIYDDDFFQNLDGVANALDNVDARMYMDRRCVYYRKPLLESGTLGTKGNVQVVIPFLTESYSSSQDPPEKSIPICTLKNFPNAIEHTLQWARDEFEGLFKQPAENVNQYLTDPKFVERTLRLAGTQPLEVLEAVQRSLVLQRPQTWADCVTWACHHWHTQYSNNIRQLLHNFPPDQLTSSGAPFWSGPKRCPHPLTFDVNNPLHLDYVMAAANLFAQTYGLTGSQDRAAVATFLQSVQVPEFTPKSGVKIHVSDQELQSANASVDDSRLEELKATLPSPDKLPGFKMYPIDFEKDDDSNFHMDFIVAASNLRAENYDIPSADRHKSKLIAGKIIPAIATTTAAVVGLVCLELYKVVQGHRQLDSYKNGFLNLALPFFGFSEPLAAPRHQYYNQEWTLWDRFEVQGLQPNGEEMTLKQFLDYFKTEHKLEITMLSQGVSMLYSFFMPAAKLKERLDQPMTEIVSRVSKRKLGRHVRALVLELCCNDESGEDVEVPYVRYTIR
Sequence of UniProt Q15388 (Q15388 whole entry, looked up): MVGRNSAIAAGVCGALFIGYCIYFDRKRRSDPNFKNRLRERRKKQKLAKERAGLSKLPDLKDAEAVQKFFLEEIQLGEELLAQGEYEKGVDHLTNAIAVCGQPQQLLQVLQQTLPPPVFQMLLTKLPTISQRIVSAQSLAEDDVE
Sequence of UniProt O75674 (O75674 whole entry, looked up): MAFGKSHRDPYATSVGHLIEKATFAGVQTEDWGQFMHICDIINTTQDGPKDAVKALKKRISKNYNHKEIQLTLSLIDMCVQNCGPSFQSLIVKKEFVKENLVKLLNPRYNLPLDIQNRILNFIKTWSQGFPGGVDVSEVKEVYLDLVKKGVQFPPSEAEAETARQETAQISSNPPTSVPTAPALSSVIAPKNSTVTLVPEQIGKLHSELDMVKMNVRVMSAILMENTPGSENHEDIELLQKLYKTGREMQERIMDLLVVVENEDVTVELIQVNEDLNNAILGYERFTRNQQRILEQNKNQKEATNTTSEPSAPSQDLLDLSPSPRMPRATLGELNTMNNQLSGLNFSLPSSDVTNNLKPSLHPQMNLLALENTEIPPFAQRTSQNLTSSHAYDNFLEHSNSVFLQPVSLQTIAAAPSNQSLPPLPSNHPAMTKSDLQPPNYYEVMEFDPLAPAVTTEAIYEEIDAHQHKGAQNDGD
Sequence of UniProt Q14157 (Q14157 whole entry, looked up): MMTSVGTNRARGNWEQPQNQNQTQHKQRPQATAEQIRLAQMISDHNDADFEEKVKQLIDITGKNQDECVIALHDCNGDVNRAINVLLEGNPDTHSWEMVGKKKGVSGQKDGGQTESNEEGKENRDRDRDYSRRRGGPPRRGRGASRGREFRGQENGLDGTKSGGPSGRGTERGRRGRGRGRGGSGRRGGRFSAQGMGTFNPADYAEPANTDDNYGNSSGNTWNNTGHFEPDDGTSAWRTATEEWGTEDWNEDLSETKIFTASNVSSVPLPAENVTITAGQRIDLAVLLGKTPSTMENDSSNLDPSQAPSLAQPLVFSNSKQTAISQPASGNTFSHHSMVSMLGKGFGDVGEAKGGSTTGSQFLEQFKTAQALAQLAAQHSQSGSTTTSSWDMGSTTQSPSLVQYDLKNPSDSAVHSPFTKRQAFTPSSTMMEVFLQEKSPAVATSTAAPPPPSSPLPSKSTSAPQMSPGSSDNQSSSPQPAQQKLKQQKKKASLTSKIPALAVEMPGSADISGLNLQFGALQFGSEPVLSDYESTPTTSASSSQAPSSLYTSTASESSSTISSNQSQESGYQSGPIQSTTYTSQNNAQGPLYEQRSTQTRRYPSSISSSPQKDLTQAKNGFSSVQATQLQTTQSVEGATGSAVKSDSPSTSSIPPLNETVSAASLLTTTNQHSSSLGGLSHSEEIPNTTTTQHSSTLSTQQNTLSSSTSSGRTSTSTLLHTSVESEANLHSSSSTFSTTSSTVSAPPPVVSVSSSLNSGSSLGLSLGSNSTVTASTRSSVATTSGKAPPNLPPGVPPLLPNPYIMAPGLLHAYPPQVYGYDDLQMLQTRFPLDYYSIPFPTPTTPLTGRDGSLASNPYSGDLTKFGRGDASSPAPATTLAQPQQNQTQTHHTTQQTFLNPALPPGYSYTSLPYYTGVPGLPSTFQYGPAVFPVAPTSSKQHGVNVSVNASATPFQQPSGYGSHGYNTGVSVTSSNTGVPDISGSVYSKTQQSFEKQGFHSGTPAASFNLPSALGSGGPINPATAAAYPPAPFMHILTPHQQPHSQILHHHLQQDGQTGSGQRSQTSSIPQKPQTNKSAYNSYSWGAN
Sequence of UniProt Q9UEU0 (Q9UEU0 whole entry, looked up): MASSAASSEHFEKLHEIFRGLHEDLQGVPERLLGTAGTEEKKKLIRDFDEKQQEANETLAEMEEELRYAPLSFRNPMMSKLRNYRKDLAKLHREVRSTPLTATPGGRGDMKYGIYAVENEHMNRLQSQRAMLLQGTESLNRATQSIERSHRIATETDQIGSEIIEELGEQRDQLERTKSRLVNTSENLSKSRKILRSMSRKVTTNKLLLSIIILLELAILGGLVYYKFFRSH
Sequence of UniProt Q92890 (Q92890 whole entry, looked up): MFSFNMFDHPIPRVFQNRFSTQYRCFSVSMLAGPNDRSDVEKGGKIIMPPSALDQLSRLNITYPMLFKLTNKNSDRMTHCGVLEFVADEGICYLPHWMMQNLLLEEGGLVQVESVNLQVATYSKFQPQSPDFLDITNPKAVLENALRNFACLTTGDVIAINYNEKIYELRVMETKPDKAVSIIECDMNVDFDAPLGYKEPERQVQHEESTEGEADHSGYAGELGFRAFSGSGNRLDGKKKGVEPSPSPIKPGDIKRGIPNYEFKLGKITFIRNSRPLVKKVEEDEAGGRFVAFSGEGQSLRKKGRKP

| Target | log2 fold change [1] | log2 fold change [2] | log2 fold change [3] | log2 fold change [4] | log2 fold change [5] | log2 fold change [6] | log2 fold change [7] | log2 fold change [8] | log2 fold change [9] | log2 fold change [10] | log2 fold change [11] | log2 fold change [12] | log2 fold change [13] | log2 fold change [14] | log2 fold change [15] | log2 fold change [16] | log2 fold change [17] | log2 fold change [18] | log2 fold change [19] | log2 fold change [20] |
| --- | --- | --- | --- | --- | --- | --- | --- | --- | --- | --- | --- | --- | --- | --- | --- | --- | --- | --- | --- | --- |
| TRMT10C (UniProt Q7L0Y3) | -0.044 | 0.107 | -0.043 | -0.066 | -0.181 | 0.012 | 0.046 | 0.038 | -0.037 | 0.153 | -0.055 | -0.027 | -0.137 | -0.018 | 0.022 | 0 | -0.018 | -0.026 | -0.075 | 0.035 |
| UBA1 (UniProt P22314) | 0.034 | 0.187 | -0.089 | -0.062 | -0.216 | 0.062 | 0.027 | 0.121 | -0.235 | 0.395 (active) | -0.044 | -0.112 | -0.275 | -0.101 | 0.159 | 0.167 | 0.125 | 0.018 | -0.013 | -0.028 |
| UFD1 isoform 1 (UniProt Q92890) | -0.007 | 0.01 | 0.025 | -0.019 | 0.031 | -0.003 | 0.006 | 0.002 | -0.046 | 0.041 | -0.001 | -0.015 | -0.03 | -0.001 | 0.01 | 0.003 | 0.061 | -0.014 | 0.014 | 0.034 |
| UTP4 (UniProt Q969X6) | -0.04 | -0.013 | 0.021 | 0.035 | 0.039 | 0.143 | -0.042 | -0.014 | 0.058 | -0.025 | 0.049 | 0.033 | 0.075 | 0.05 | -0.037 | -0.051 | -0.002 | 0.064 | 0.06 | -0.03 |
| TOMM20 (UniProt Q15388) | -0.194 | -0.035 | -0.002 | -0.031 | 0.039 | 0.01 | 0.003 | 0.006 | -0.095 | 0.017 | 0.008 | -0.034 | -0.023 | -0.131 | 0.01 | 0.031 | -0.088 | -0.006 | -0.088 | -0.01 |
| WNK1 isoform 7 (UniProt Q9H4A3) | -0.038 | 0.046 | -0.029 | -0.071 | 0.102 | 0.022 | 0.178 | -0.022 | -0.022 | 0.036 | 0.002 | 0.001 | -0.037 | -0.042 | 0.008 | -0.05 | 0.009 | -0.062 | -0.01 | -0.063 |
| UBAP2L isoform 5 (UniProt Q14157) | -0.044 | -0.02 | -0.003 | -0.015 | 0.005 | 0.007 | 0.011 | -0.003 | -0.028 | 0.024 | 0.017 | -0.004 | -0.013 | 0.001 | -0.016 | -0.016 | 0.013 | -0.007 | -0.029 | 0.023 |
| USP34 (UniProt Q70CQ2) | -0.004 | -0.002 | -0.054 | 0.034 | -0.141 | -0.223 | -0.012 | 0.033 | -0.134 | -0.049 | 0.012 | -0.08 | -0.131 | -0.02 | 0.024 | 0.118 | 0.123 | 0.045 | -0.008 | -0.074 |
| VTI1B (UniProt Q9UEU0) | -0.064 | -0.177 | 0.013 | 0.015 | -0.011 | 0.027 | 0 | 0.037 | 0.085 | -0.055 | 0.023 | -0.006 | -0.084 | -0.054 | -0.031 | -0.035 | -0.001 | 0.114 | 0.054 | -0.03 |
| TRAM1 (UniProt Q15629) | -0.152 | 0.117 | -0.075 | 0.074 | -0.138 | 0.072 | -0.07 | 0.02 | -0.152 | -0.022 | -0.104 | -0.073 | -0.162 | -0.196 | -0.075 | 0.034 | -0.083 | 0.066 | 0.025 | -0.021 |
| TOM1L1 (UniProt O75674) | -0.025 | -0.265 (active) | -0.003 | -0.069 | -0.04 | 0.087 | 0.031 | 0.032 | 0.06 | 0.034 | -0.086 | 0.102 | 0.008 | 0.018 | -0.034 | 0.092 | -0.074 | 0.021 | 0.008 | -0.041 |
| VPS16 (UniProt Q9H269) | 0.041 | 0.178 | -0.038 | -0.071 | -0.14 | -0.022 | -0.039 | 0.04 | -0.078 | 0.083 | 0.041 | -0.156 | -0.211 | 0.007 | 0.084 | 0.16 | 0.189 | 0.009 | 0.122 | 0 |
